Assay results: the supplement of paper PMC4466140

Experiments:
Assay in all cases: SPOT peptide array binding signal intensity (averaged, normalized) (arbitrary units (background-subtracted, floor 0; scale differs between SH3 domains)); higher = stronger binding of the SH3 domain to the peptide
[1] = molecular target: AgAbp1
Summary of the method: (§1)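 Spot intensities were captured after detection with anti-GST antibody, an HRP-linked anti-mouse secondary and luminol, and quantified with Genespotter. The probes were GST-fused SH3 domains from four yeast species, produced in E. coli BL21(DE3), purified on glutathione Sepharose and incubated at 10 μg/ml overnight at 4°C on cellulose-bound synthetic 15-mer peptides with cysteines replaced by serines. Binding signal is the normalized, background-subtracted spot intensity averaged over replicates, and its arbitrary units differ between domains.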

[2] = molecular target: AgBbc1
Summary of the method: as §1

[3] = molecular target: AgBem1-D1
Summary of the method: as §1

[4] = molecular target: AgBzz1-D1
Summary of the method: as §1

[5] = molecular target: AgBzz1-D2
Summary of the method: as §1

[6] = molecular target: AgCyk3
Summary of the method: as §1

[7] = molecular target: AgFus1
Summary of the method: as §1

[8] = molecular target: AgHof1
Summary of the method: as §1

[9] = molecular target: AgHse1
Summary of the method: as §1

[10] = molecular target: AgLsb1
Summary of the method: as §1

[11] = molecular target: AgLsb4
Summary of the method: as §1

[12] = molecular target: AgMyo5
Summary of the method: as §1

[13] = molecular target: AgNbp2
Summary of the method: as §1

[14] = molecular target: AgRvs167
Summary of the method: as §1

[15] = molecular target: AgSho1
Summary of the method: as §1

[16] = molecular target: AgSla1-D1-D2
Summary of the method: as §1

[17] = molecular target: AgSla1-D3
Summary of the method: as §1

[18] = molecular target: CaAbp1-D1
Summary of the method: as §1

[19] = molecular target: CaAbp1-D2
Summary of the method: as §1

[20] = molecular target: CaBbc1
Summary of the method: as §1

[21] = molecular target: CaBem1-D1
Summary of the method: as §1

[22] = molecular target: CaBzz1-D1
Summary of the method: as §1

[23] = molecular target: CaBzz1-D2
Summary of the method: as §1

[24] = molecular target: CaCyk3
Summary of the method: as §1

[25] = molecular target: CaFus1
Summary of the method: as §1

[26] = molecular target: CaHof1
Summary of the method: as §1

[27] = molecular target: CaHse1
Summary of the method: as §1

[28] = molecular target: CaLsb1
Summary of the method: as §1

[29] = molecular target: CaLsb4
Summary of the method: as §1

[30] = molecular target: CaMyo5
Summary of the method: as §1

[31] = molecular target: SpBzz1-D2
Summary of the method: as §1

[32] = molecular target: SpCyk3
Summary of the method: as §1

[33] = molecular target: SpHof1
Summary of the method: as §1

[34] = molecular target: SpHof1-2
Summary of the method: as §1

[35] = molecular target: SpHof1-3
Summary of the method: as §1

[36] = molecular target: SpHse1
Summary of the method: as §1

[37] = molecular target: SpLsb1
Summary of the method: as §1

[38] = molecular target: SpLsb4
Summary of the method: as §1

[39] = molecular target: SpMyo1
Summary of the method: as §1

[40] = molecular target: SpNbp2
Summary of the method: as §1

[41] = molecular target: SpPex13
Summary of the method: as §1

[42] = molecular target: SpRvs167
Summary of the method: as §1

[43] = molecular target: SpSla1-D1-D2
Summary of the method: as §1

[44] = molecular target: SpSla1-D3
Summary of the method: as §1

Binder: IPSRPAPKPPSSASA
- SPOT peptide array binding signal intensity [1]: 14
- SPOT peptide array binding signal intensity [2]: 289
- SPOT peptide array binding signal intensity [3]: 35
- SPOT peptide array binding signal intensity [4]: 18
- SPOT peptide array binding signal intensity [5]: 19
- SPOT peptide array binding signal intensity [6]: 1
- SPOT peptide array binding signal intensity [7]: ≤ 0
- SPOT peptide array binding signal intensity [8]: ≤ 0
- SPOT peptide array binding signal intensity [9]: 50.5
- SPOT peptide array binding signal intensity [10]: 475
- SPOT peptide array binding signal intensity [11]: 12
- SPOT peptide array binding signal intensity [12]: 1790
- SPOT peptide array binding signal intensity [13]: 8100
- SPOT peptide array binding signal intensity [14]: 1.67
- SPOT peptide array binding signal intensity [15]: ≤ 0
- SPOT peptide array binding signal intensity [16]: 16
- SPOT peptide array binding signal intensity [17]: 3.25
- SPOT peptide array binding signal intensity [18]: 102
- SPOT peptide array binding signal intensity [19]: 128
- SPOT peptide array binding signal intensity [20]: 1300
- SPOT peptide array binding signal intensity [21]: 1620
- SPOT peptide array binding signal intensity [22]: 1550
- SPOT peptide array binding signal intensity [23]: 1510
- SPOT peptide array binding signal intensity [24]: 190
- SPOT peptide array binding signal intensity [25]: 30
- SPOT peptide array binding signal intensity [26]: ≤ 0
- SPOT peptide array binding signal intensity [27]: 1.25
- SPOT peptide array binding signal intensity [28]: 1.25
- SPOT peptide array binding signal intensity [29]: 53.5
- SPOT peptide array binding signal intensity [30]: 156

Binder: PSRRAPLQLPQLVNK
- SPOT peptide array binding signal intensity [31]: ≤ 0
- SPOT peptide array binding signal intensity [32]: ≤ 0
- SPOT peptide array binding signal intensity [33]: 7.75
- SPOT peptide array binding signal intensity [34]: 1.25
- SPOT peptide array binding signal intensity [35]: 89.8
- SPOT peptide array binding signal intensity [36]: ≤ 0
- SPOT peptide array binding signal intensity [37]: 45.2
- SPOT peptide array binding signal intensity [38]: 2
- SPOT peptide array binding signal intensity [39]: 0.5
- SPOT peptide array binding signal intensity [40]: 3
- SPOT peptide array binding signal intensity [41]: ≤ 0
- SPOT peptide array binding signal intensity [42]: 1.67
- SPOT peptide array binding signal intensity [43]: ≤ 0
- SPOT peptide array binding signal intensity [44]: ≤ 0
